# Data reported in ChEMBL document CHEMBL3988442, “University of Dundee, Small-Polar-MMV Screening Library” (2021).
# About 960 (1.5%) of roughly 66,000 compounds showed an effect of 50% or more. The sample as a whole holds a higher share of strong results than the screen did.
# System: Trypanosoma brucei
# Assay: Trypanosoma brucei 72 hour study
# Assay type: functional, organism-based
# Set-up: scale not given: in the data most compounds retested in dose-response had high values
compound,measurement,setting,value
O=C(O)C(F)(F)F.O=C1CC2(CCCCN2C(=O)c2ccncc2)CN1CC1CC1 (stereo not drawn),Percent Effect,"30.3 µM, […]",-11.8%
O=C(CCn1cncn1)N1CCCC1c1noc(C2CC2)n1 (stereo not drawn),Percent Effect,10 µM,-39.57%
COCCN1CCC2(CC1)CC(NC(=O)C1CC1)c1ccccc1O2.O=C(O)C(F)(F)F (stereo not drawn),Percent Effect,"30.3 µM, […]",-14.66%
O=C(N1CCC(OCc2ccccn2)CC1)C1(c2ccc(F)cc2)CC1,Percent Effect,"30 µM, 30.03 µM",-36.15%
Fc1ccc2[nH]c3c(c2c1)CCN1C(c2ccncc2)N2CCC31CC2 (stereo not drawn),Percent Effect,"30.3 µM, […]",100.7%
CC(=O)NC1CCCc2c1[nH]c1ccc(F)cc21 (stereo not drawn),Percent Effect,"30 µM, 30.03 µM",-27.6%
Fc1ccc2[nH]c3c(c2c1)CCN1C(c2ccccn2)N2CCC31CC2 (stereo not drawn),Percent Effect,"30.3 µM, […]",100.3%
Fc1ccc2[nH]c(C3CCCN3CCc3ccccn3)nc2c1 (stereo not drawn),Percent Effect,"30 µM, 30.03 µM",22.71%
Cc1nc(Nc2ncccn2)cc(C2CCN(CC(C)C)C2)n1 (stereo not drawn),Percent Effect,"30.3 µM, […]",4.591%
CN(CCCOc1ccccc1Cl)C(=O)CN1C[C@@H]2CC[C@H](CC1=O)N2,Percent Effect,"30.3 µM, […]",-75.76%
COc1ccccc1-c1ncc(CN2C[C@@H](N(C)C)[C@H](C(C)C)C2)s1,Percent Effect,"30.3 µM, […]",89.3%
COc1ccccc1-c1ncc(CN2CCCC[C@H](N(C)C)C2)s1,Percent Effect,"30.3 µM, […]",40.64%
COc1ccccc1-c1ncc(CN2C[C@H](O)[C@@H](N3CCCC3)C2)s1,Percent Effect,"30.3 µM, […]",20.14%
COc1ccc(C2CCCN2C(=O)NCCCn2ccnc2)cc1 (stereo not drawn),Percent Effect,"30.3 µM, […]",-18.05%
CC(C)Nc1ncnc2c1CCNCC2,Percent Effect,"30.3 µM, […]",-40.35%
CC(Nc1ncnc2c1CCNC2)c1ccc(C(C)(C)C)cc1 (stereo not drawn),Percent Effect,"30.3 µM, […]",90.36%
Cc1ccccc1C(CNc1ncnc2c1CCNC2)N(C)C (stereo not drawn),Percent Effect,"30 µM, 30.03 µM",-30.9%
CCOc1ccc(C(C)Nc2ncnc3c2CCNC3)cc1OCC (stereo not drawn),Percent Effect,"30.3 µM, […]",2.402%
CC(Nc1ncnc2c1CCNC2)c1ccc2c(c1)CCCC2 (stereo not drawn),Percent Effect,"30.3 µM, […]",100.2%
Cc1cc(C)n(CC(C)Nc2ncnc3c2CCNC3)n1 (stereo not drawn),Percent Effect,"30 µM, 30.03 µM",-30.59%
CCCc1ccc(C(C)Nc2ncnc3c2CCNC3)cc1 (stereo not drawn),Percent Effect,"30.3 µM, […]",56.69%
Cc1ccccc1C(Nc1ncnc2c1CCNC2)c1ccccc1 (stereo not drawn),Percent Effect,"30 µM, 30.03 µM",-12.11%
CC(Nc1ncnc2c1CCNCC2)c1nc2c(s1)CCCC2 (stereo not drawn),Percent Effect,"30 µM, 30.03 µM",6.589%
CCNC(c1ccc(F)cc1)c1cccnc1 (stereo not drawn),Percent Effect,"30 µM, 30.03 µM",-17.98%
O=C(O)C(F)(F)F.O=C(c1cccs1)N1CC[C@@H](N2CCOCC2)[C@@H]1Cc1ccccc1,Percent Effect,"30 µM, 30.03 µM",16.01%
O=C(O)C(F)(F)F.O=C(O)[C@]12CCCN(CC3CCOC3)C[C@H]1CN(c1ncccn1)C2 (stereo partly drawn),Percent Effect,"30.3 µM, […]",-92.21%
Cc1cccc(C(=O)N2CCCN(CCCSCC#N)CC2)c1,Percent Effect,"30 µM, 30.03 µM",-25.24%
O=C(O)C(F)(F)F.O=C(c1ccccc1)N1CCC[C@]2(C[C@@H](Oc3ncccc3F)CO2)C1,Percent Effect,"30 µM, 30.03 µM",-46.98%
